From the supplement of paper PMC3484114
± gives the standard deviation.

These compounds were tested on OVCAR-3-derived ovarian cancer stem-like cells (spheroids) (assay: cell growth relative to untreated control; higher = more growth (less inhibition)). Settings: 2.29 µM; 96 h.
How it was run: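 OVCAR-3 spheroid-derived stem-like cells were trypsin-dissociated, seeded at 50,000 cells/mL in stem cell medium in ultra-low attachment 96-well plates and preincubated 24 h. Compounds were then added at 2.29 uM for 96 h at 37°C, 5% CO2, in 4 replicate wells. Viability was read as TOX8 resazurin fluorescence (ex 560/em 590 nm) after 4 h. Percent growth was calculated relative to untreated wells after blank subtraction and Grubbs outlier removal.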

Structure (SMILES)	cell growth
Cc1c(C(=O)C/C(=N\O)C(=O)Nc2cc(Cl)c(Cl)cc2Cl)[n+](=O)c2ccccc2n1[O-]	68.5 ± 17%
CN1CCCC2C(c3ccccc3)C(C3=NCCCC3)C(c3ccccc3)CC21 (centres undefined)	110 ± 27%
O=C(ON=C1c2ccccc2C(Br)C(Br)c2ccccc21)c1ccccc1 (centres undefined)	107 ± 22%
C(=C/c1nc2ccccc2o1)/c1ccc2c(c1)OCO2	94 ± 16%
CC1C(Oc2c(-c3ccc(O)c(O)c3)oc3c(O)cc(O)cc3c2=O)OC(O)C(O)C1O (centres undefined)	77.6 ± 18%
CC1=NN(C(=O)c2ccncc2)C(=O)C1N=Nc1ccc(F)cc1 (centres undefined)	146 ± 33%
Cc1nn(-c2ccccc2)c2c1CC(=O)Nc1ccccc1-2	114 ± 32%
CSCC(CO)NC(=O)/C=C/c1c(C)[nH]c(=O)[nH]c1=O (centres undefined)	82.8 ± 9.5%
COc1ccc(CCN(C)CCCC(C#N)(c2ccc(OC)c(OC)c2)C(C)C)cc1OC (centres undefined)	115 ± 16%
O=c1cnn(C2OC(CO)C(O)C2O)c(=S)[nH]1 (centres undefined)	100 ± 24%
CN(C)CCN1C(=O)c2cccc3cc(N)cc(c23)C1=O	60.2 ± 11%
COC(=O)NC1C(C)OC(OC2C/C=C(/C)C3C=CC4C(OC5CC(OC6CCC(OC7CC(O)C(OC8CCC(O)C(C)O8)C(C)O7)C(C)O6)C(OC(C)=O)C(C)O5)C(C)CC(C)C4C3(C)/C(O)=C3/C(=O)OC4(CC(C=O)=CC(O)C4/C=C\2C)C3=O)CC1(C)[N+](=O)[O-] (centres undefined)	61.9 ± 10%
O=C1Cc2c([nH]c3ccc(Br)cc23)-c2ccccc2N1	109 ± 9.9%
S=C1Nc2cnc3ccccc3c2SC1c1ccccc1 (centres undefined)	9.8 ± 3.9%
CC1(C)CC(Nc2ccc(Nc3ccccc3)cc2)CC(C)(C)N1	72.4 ± 10%
CCCC(=O)OCC1OC(n2ccc(N)nc2=O)C(OC(=O)CCC)C1OC(=O)CCC (centres undefined)	31.7 ± 19%
CSc1ccc(NC(=O)CCl)cc1	80.8 ± 14%
CC(C)C(C)C=CC(C)C1CCC2C3=CC=C4CC(O)CCC4(C)C3CCC21C (centres undefined)	97.6 ± 23%
COC(=O)NC1C(C)OC(OC2C/C=C(/C)C3C=CC4C(OC5CC(OC6CC(O)C(OC7CC(O)C(OC)C(C)O7)C(C)O6)C(O)C(C)O5)C(C)CC(C)C4C3(C)/C(O)=C3\C(=O)OC4(CC(C)C(CO)=CC4/C=C\2C)C3=O)CC1(C)[N+](=O)[O-] (centres undefined)	105 ± 34%
CCCCOc1ccc(NC(N)=Nc2ccc(Cl)cc2)cc1	124 ± 20%

Structure (SMILES)	cell growth
CCCCn1c2c(n(CCCC)c1=S)-c1c(n(CCCC)c(=S)n1CCCC)SSSS2	27.2 ± 5.8%
Nc1ccccc1C(=O)NC(=O)Nc1ccc(Oc2ncc(Br)cn2)c(Cl)c1	61.6 ± 21%
COc1ccc2c(c1)CCc1c-2n[nH]c1-c1[nH]nc2c1CCc1cc(OC)ccc1-2	87.5 ± 18%
Cc1nc2c(nc1C)C(=O)c1ccccc1C2=O	54.6 ± 6.1%
COc1ccc2cc(CN3CCC(C4CCN(Cc5ccc6cc(OC)ccc6c5)CC4)CC3)ccc2c1	110 ± 24%
O=[N+]([O-])c1cccc2nc3ccccc3c(NCCCNc3c4ccccc4nc4cccc([N+](=O)[O-])c34)c12	10.8 ± 2.9%
CN(C)c1cccc(F)c1C(=O)NC(=O)Nc1ccc(Cl)cc1	102 ± 28%
Cc1ccc(C)c2c(N=Nc3ccccc3[N+](=O)[O-])c(O)[nH]c12	138 ± 41%
COc1cccc(/C=N\NC(=O)C(C)SC(C)C(=O)N/N=C/c2cccc(OC)c2)c1 (centres undefined)	100 ± 33%
C[CH2][Ge]([CH2]C)([CH2]C)[O]C(=O)CCC(=O)[O][Ge]([CH2]C)([CH2]C)[CH2]C	110 ± 7.5%
CN1CCN(CCSC2Cc3cc(Cl)ccc3Sc3ccccc32)CC1 (centres undefined)	151 ± 26%
COC(=O)Nc1nc2ccc(Br)cc2[nH]1	107 ± 23%
CON(C)C(=O)C1CCCO1 (centres undefined)	79.4 ± 11%
CN1CCN(CCNc2ccc(CO)c3sc4ccccc4c(=O)c23)CC1	49.7 ± 14%
CCOC(=O)/C=C/c1c(C)[nH]c(=O)[nH]c1=O	91.2 ± 25%
O=C1Oc2ccccc2C(=O)/C1=C1\C=C(c2ccccc2)SS1	158 ± 71%
O=C1C=Cc2ncccc2C1=O	97.9 ± 16%
Cc1ccccc1NC(=O)C(=O)C(C(=O)c1ccccc1F)C1OC(=O)c2ccccc21 (centres undefined)	94.9 ± 13%
CCN(CC)CCNc1ccc2nc(C)n3c4ccc(OC)cc4c(=O)c1c23	34.8 ± 9.9%
